Compound activity from PubChem BioAssay.
This is a sample that favours compounds with a hit; in the whole collection about 2% have one here.
UHRF1 binding: UHRF1 methylated DNA binding inhibitors, primary screen, counter-screen for MBD2 inhibitor project, biochemical, TR-FRET, human UHRF1, single concentration; E3 ubiquitin-protein ligase UHRF1 (Homo sapiens), Q96T88; UHRF1 binding to methylated oligo; inhibition, % at 4.4 µM; 370,000 tested, 0.75% active; in the data active means inhibition above about 21%;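 further: UHRF1 SRA domain binding a hemimethylated CpG hairpin DNA probe; 0% = median of test compound wells and 100% = reference inhibitor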
Target sequence (Q96T88 whole entry, looked up, the tested form may be a part): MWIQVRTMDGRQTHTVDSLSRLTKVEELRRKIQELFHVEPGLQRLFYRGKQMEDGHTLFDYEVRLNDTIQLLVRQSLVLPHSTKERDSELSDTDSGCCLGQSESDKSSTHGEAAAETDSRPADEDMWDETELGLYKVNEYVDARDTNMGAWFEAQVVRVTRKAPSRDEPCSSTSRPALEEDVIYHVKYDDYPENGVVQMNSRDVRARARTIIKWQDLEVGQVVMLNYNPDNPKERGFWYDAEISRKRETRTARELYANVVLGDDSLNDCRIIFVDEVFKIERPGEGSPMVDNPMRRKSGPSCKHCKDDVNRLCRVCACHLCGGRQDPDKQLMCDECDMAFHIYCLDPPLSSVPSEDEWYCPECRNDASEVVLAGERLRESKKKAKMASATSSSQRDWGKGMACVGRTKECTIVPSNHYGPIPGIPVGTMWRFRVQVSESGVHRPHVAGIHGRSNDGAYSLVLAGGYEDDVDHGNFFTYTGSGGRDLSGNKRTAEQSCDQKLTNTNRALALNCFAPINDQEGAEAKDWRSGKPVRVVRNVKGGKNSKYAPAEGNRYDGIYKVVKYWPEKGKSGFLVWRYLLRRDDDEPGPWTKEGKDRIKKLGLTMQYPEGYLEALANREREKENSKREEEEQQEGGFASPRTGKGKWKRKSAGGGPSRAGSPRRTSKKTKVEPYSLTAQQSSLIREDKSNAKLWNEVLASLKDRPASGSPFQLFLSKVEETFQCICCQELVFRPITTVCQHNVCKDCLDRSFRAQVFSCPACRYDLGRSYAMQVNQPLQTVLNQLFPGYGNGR
MBD2 inh: inhibitors of MBD2 binding to methylated DNA, primary screen, biochemical, TR-FRET, DNA-binding domain, human | MBD2 binding to methylated oligonucleotide | inhibition, % at 4.4 µM | 370,000 tested, 0.31% active; in the data active means inhibition above about 13%
LEDGF integ inh: blockers of LEDGF/p75-dependent integrase strand transfer – biochemical, TR-FRET, high throughput, primary screen; HIV-1 integrase (with human LEDGF/p75); TR-FRET IN-LEDGF/p75 DNA integration, Eu/Cy5; inhibition, % at 3.7 µM; 370,000 tested, 0.64% active; AID 743269, 2014;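 active means inhibition above the screen-wide mean plus 3 SD, cut at about 13% in these data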;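 further: signal is the Cy5 over europium emission ratio at 671 and 618 nm; 0% = plate median of compound wells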
Rin1 Abl inh: inhibitors of Rin1-Abl protein binding, primary screen, biochemical, TR-FRET. 360,000 tested, 0.4% active. AID 588664, 2011. inhibition, % at 7.35 µM; in the data active means inhibition above about 5%, passing the limit was not always enough
TCR CD3 inh: inhibitors of human TCR-CD3 interaction, primary screen, biochemical, fluorescence, TAMRA-labeled TCR probe; T-cell receptor (TCR); inhibition, % at 9.4 µM; 360,000 tested, 0.37% active; AID 651800, 2012; in the data active means inhibition above about 19%;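 further: recombinant mutant TCR 2C K166C tagged with TAMRA read by polarization; 0% = receptor in buffer alone and 100% = receptor with positive control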
IN multimer up: HIV-1 IN multimer formation enhancers, counter-screen for LEDGF/p75 integration inhibitor project, biochemical, TR-FRET; shares compounds with LEDGF integ inh; TR-FRET HIV-1 integrase multimerization; activation, % at 7.7 µM; 2,000 tested, 17% active; in the data active means activation above about 8.9%
TR-FRET interf: TR-FRET optical interference artefacts, confirmation, artefact control for LEDGF/p75-dependent integration inhibitor project, biochemical, HIV-1 IN multimerization; TR-FRET optical interference counterscreen; 2,000 tested, under 10 active; inhibition, % at 7.7 µM; shares compounds with LEDGF integ inh; AID 1053135, 2014;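 active means inhibition above the mean over all tested compounds plus 3 SD, which no compound reached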;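 further: 0% = integrase with antibodies and DMSO and 100% = antibodies without integrase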
LEDGF integ conf: inhibitors of HIV-1 IN-LEDGF/p75 DNA integration, confirmation, biochemical, TR-FRET; shares compounds with LEDGF integ inh; 2,000 tested, 36% active; TR-FRET LEDGF/p75-dependent HIV-1 integration; inhibition, % at 3.7 µM; in the data active means inhibition above about 14%
* hit, by the source's call; . = no result shown.

SMILES	UHRF1 binding	MBD2 inh	LEDGF integ inh	Rin1 Abl inh	TCR CD3 inh	IN multimer up	TR-FRET interf	LEDGF integ conf
COc1ccccc1Nc1nnc(SCc2cc(=O)n3cc(C)ccc3n2)s1	-1.1	-3.0	36.2*	0.2	3.7	1.6	-8.1	-3.4
Fc1ccc(CNc2ncccn2)cc1	1.8	-2.2	13.8*	1.6	2.3	1.9	-9.3	-5.0
O=C(COC(=O)c1cccc(F)c1)Nc1ccc2c(c1)OCCO2	-3.0	2.0	-1.0	1.9	0.9	.	.	.
COc1cc2oc(=O)cc(CN3CCN(C(C)=O)CC3)c2cc1Cl	-3.2	0.0	-4.2	-2.5	-3.8	.	.	.
C[C@@H]1CN([C@@H](C)CO)C(=O)CCCn2nncc2CO[C@@H]1CN(C)C(=O)OCc1ccccc1	4.0	5.4	0.6	1.4	-7.7	.	.	.
COc1c(NC=O)c2c(c([N+](=O)[O-])c1OC)C(=O)OC2	4.4	-5.4	13.7*	-1.9	-5.0	0.0	-0.1	-0.9
CCN(CCc1ccccc1)c1ccc2c(c1)C1CC2CCN1Cc1ccccc1 (stereo not drawn)	-0.8	-4.3	-0.5	0.6	-1.1	.	.	.
c1ccc(-c2cnc(SCCN3CCOCC3)n2CC2CCCO2)cc1 (stereo not drawn)	-1.2	2.6	4.2	1.8	-0.5	.	.	.
COc1ccc(CCNC(=O)CCC(=O)n2ncc3ccc(Cl)cc32)cc1OC	0.7	-6.5	0.9	2.9	2.6	.	.	.
CC(C)CNc1ncnc2c1ncn2[C@H]1CN(Cc2ccc(-c3ccccc3)cc2)C[C@@H](CO)O1	-0.3	0.1	-1.5	4.0	-4.8	.	.	.
CCN(CC)C(=O)[C@H]1C[C@H](CC(=O)NCc2ccco2)C(=O)N2CCc3c([nH]c4cc(-c5ccco5)ccc34)[C@]12C	-1.0	-3.3	16.9*	0.1	-4.4	0.2	-0.9	-1.9
O=C(CSc1nc2ccccc2s1)Nc1ccc(Cl)c(C(=O)O)c1	-0.1	0.0	-0.3	1.6	-1.7	.	.	.
Cc1cc(C)cc(CC(=O)N2CCC2(C)C(=O)NS(=O)(=O)c2cccc(OC(F)F)c2)c1 (stereo not drawn)	-0.7	0.4	17.2*	-1.0	2.2	0.2	-1.0	-2.7
Cc1nonc1C(=O)N/N=C/c1ccc(O)c(O)c1	1.1	-1.8	-5.6	-0.8	6.7	.	.	.
CCCCCCSc1ccc([C@H]2N[C@@](C)(C(=O)OC)[C@H]3C(=O)N(CC)C(=O)[C@@H]23)cc1	0.4	2.7	15.3*	2.5	2.7	0.1	-0.6	-2.8
CCOC(=O)c1ccc(NC(=O)CN2C(=O)C3C4C=CC(C4)C3C2=O)cc1 (stereo not drawn)	2.1	1.6	0.7	1.7	-6.0	.	.	.
COc1ccccc1NC(=O)/C(C#N)=C/C=C/c1ccco1	6.3	6.1	25.0*	1.9	-2.1	0.9	-4.7	3.9
COCCNC(=S)Nc1ccc(N2CCCCC2)cc1	-2.1	1.4	0.5	3.5	3.0	.	.	.
COP(=O)(OC)c1ccc(NCc2cc(O)ccc2O)cc1	2.2	-1.8	19.9*	4.1	5.5	63.5*	-225.4	24.0*
CN(C)CCNC(=O)C1(O)c2cc(Br)ccc2NC(=O)N1c1ccc(Cl)cc1 (stereo not drawn)	2.2	1.5	-4.0	3.8	0.8	.	.	.
COc1ccc(N2C(=O)c3cccc4c(N(C)CCO)ccc(c34)C2=O)cc1	-18.4	-8.0	-2.5	-20.2	5.5	.	.	.
COCCNCc1cc(C)n(-c2cc(S(=O)(=O)N3CCOCC3)ccc2N2CCCC2)c1C	-2.8	2.7	2.4	0.7	-4.3	.	.	.
CC1(C(=O)NS(=O)(=O)c2cccs2)CCN1C(=O)Cc1ccccc1 (stereo not drawn)	0.1	-1.4	-3.6	0.1	4.1	.	.	.
Cc1nonc1N1CCN(Cc2cn[nH]c2-c2ccc3c(c2)OCO3)CC1	0.8	2.7	53.3*	1.2	7.8	-0.4	2.1	-0.4
O=C(/C=C/c1ccc(F)cc1)N1CCCN(C(=O)/C=C/c2ccc(F)cc2)CC1	6.3	3.3	25.2*	-1.9	0.2	-0.2	0.9	-0.5
SMILES	UHRF1 binding	MBD2 inh	LEDGF integ inh	Rin1 Abl inh	TCR CD3 inh	IN multimer up	TR-FRET interf	LEDGF integ conf
Cc1cc(/C=N/NC(=O)c2ccncc2)c(C)n1-c1ccccc1	-1.6	-3.7	-1.4	-2.6	8.1	.	.	.
O=CN1CCN(C(=O)Cc2ccc(Cl)cc2)CC1	0.8	-0.5	-0.7	-1.9	2.7	.	.	.
Nc1nc2c(ncn2[C@@H]2O[C@H](C(=O)N[C@@H](Cc3ccccc3)C(=O)NCC3CCCCC3)[C@@H](O)[C@H]2O)c(=O)[nH]1	0.9	0.2	-4.2	.	7.3	.	.	.
CC1=NN(c2ccccc2)C(=O)/C1=C/C=C/C=C/N(C)C	-28.9	-20.6	22.8*	-21.1	-19.7	15.6*	-55.6	-4.4
COc1ccc([C@H]2C[C@H](O)[C@@H](n3cc(COC(=O)c4ccccc4)nn3)CN2CC2CCCCC2)cc1	2.0	1.2	28.5*	-3.2	-1.2	-0.6	3.1	-0.9
Cc1ccc(S(=O)(=O)N2CCCCC2)cc1C(=O)NCc1ccccn1	-2.7	0.6	-0.8	2.2	-1.2	.	.	.
CCS(=O)(=O)c1ccc(N=Nc2ccc(O)c3ncccc23)c(OC)c1	-6.5	-1.2	-0.6	6.9	-2.5	.	.	.
CC1=NN(c2cccc(C(=O)O)c2)C(=O)/C1=C\C=C/c1ccccc1	-1.5	-1.8	15.7*	4.0	-8.5	6.7	-23.6	15.8*
CCOC(=O)C1=C(c2ccccc2)N=c2s/c(=C\c3ccco3)c(=O)n2C1c1cccs1 (stereo not drawn)	8.1	5.5	15.7*	4.0	0.1	1.4	-7.0	22.8*
O=C1c2nc3cc(-c4ccco4)[nH]n3c(=O)c2CN1C1CCCCC1	12.7	-5.0	17.9*	-1.1	-1.4	1.2	-6.3	5.1
Cc1c(N2CCCC2)cc2c(c1NC(=O)c1ccccc1Cl)C(C)(C)CC2(C)C	-3.4	-4.3	3.1	3.8	-0.9	.	.	.
O=C(COC(=O)c1ccc(-n2cnnn2)cc1)c1ccc(Br)cc1	-0.2	1.2	1.2	0.9	0.0	.	.	.
COc1ccc(S(=O)(=O)NCc2ccccn2)cc1NC(=O)c1ccc(C)cc1	-1.8	-3.4	-1.3	2.0	0.7	.	.	.
CCN1CCN(C(=O)C(C)Nc2ccc(OC)cc2OC)CC1 (stereo not drawn)	-3.0	0.5	3.0	-0.6	3.2	.	.	.
COC(=O)[C@]12C[C@H](CC(=O)NCc3ccccc3)C(=O)N(Cc3cccc4ccccc34)C1=C[C@H](C(C)(C)C)O[C@@H]2C	1.2	7.4	1.2	.	.	.	.	.
Cc1cc(-c2cc(NC(=O)Cc3c[nH]c4ccccc34)ccc2N(C)c2cccnc2)ccc1F	-2.3	-3.9	-2.8	.	-0.8	.	.	.
CC(=O)Nc1ccc(-c2ccnc3c2CC(C(=O)Nc2ccc(Cl)c(C(F)(F)F)c2)O3)cc1 (stereo not drawn)	1.2	-1.1	37.4*	1.5	1.5	0.3	-1.4	-0.9
